Assay results as given in the supplement of paper PMC11732987, “Enantioselective OTUD7B fragment discovery through chemoproteomics screening and high-throughput optimisation” (Communications Chemistry, 2025).

Experiments:
Assay in all cases: log2 ratio of Biotin-Ahx-Ub-VS probe labelling (fragment/DMSO); higher = less target engagement (more negative = stronger competition), active = hit call of the paper (q ≤ 0.05, log2 ratio ≤ -1)
Details in all cases: compound concentration: 200 uM; treatment time: 3 h
USP42 = target: T1, USP42 (UniProt Q9H9J4)
T1 sequence (whole entry): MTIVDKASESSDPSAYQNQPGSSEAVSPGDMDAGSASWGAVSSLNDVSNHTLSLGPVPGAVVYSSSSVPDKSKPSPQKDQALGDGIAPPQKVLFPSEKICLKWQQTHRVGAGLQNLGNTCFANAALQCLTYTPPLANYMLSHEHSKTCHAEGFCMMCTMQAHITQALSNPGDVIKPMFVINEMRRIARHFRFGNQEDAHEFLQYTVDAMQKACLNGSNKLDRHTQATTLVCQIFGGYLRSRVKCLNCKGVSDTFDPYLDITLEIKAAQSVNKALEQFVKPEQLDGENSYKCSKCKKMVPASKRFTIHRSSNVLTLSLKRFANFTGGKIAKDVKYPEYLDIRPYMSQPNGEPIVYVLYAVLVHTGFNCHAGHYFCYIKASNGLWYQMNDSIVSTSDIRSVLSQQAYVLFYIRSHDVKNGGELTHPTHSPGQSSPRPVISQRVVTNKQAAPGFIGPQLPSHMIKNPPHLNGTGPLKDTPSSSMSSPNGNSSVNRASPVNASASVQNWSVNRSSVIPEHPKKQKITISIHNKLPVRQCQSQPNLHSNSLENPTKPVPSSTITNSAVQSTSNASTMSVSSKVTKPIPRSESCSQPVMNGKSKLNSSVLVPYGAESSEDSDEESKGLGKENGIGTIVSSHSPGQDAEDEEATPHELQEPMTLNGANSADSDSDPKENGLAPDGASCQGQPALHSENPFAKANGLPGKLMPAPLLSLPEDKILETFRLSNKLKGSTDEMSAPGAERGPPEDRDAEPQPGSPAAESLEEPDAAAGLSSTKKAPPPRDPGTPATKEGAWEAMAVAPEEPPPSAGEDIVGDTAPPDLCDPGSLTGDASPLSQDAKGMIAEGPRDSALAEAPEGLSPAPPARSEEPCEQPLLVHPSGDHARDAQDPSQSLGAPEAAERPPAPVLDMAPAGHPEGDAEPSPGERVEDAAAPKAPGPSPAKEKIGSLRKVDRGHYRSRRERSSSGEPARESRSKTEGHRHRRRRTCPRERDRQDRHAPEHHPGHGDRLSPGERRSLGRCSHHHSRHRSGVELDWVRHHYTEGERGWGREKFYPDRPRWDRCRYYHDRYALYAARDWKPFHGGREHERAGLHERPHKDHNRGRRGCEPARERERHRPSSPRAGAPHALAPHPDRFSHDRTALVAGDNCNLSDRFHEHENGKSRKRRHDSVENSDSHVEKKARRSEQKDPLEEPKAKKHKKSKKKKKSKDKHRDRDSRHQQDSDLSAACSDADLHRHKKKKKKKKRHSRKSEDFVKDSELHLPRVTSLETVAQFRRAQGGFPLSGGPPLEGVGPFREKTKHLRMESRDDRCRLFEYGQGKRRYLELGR
In short: (§1)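 Labelled DUBs were enriched with NeutrAvidin, digested with LysC and trypsin, and run by diaPASEF LC-MS/MS. The labelling used Biotin-Ahx-Ub-VS at 0.5 µM final for 1 h on HEK293T lysate (495 µg per sample) previously treated in triplicate with fragment at 200 µM or vehicle for 3 h. Values are average log2 fragment/vehicle ratios by unpaired t-test on global-median-normalised Spectronaut quantities of proteins with ≥2 unique peptides.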

USP46 = USP46 (UniProt P62068)
In short: as §1

USP47 = target: T2, USP47 (UniProt Q96K76)
T2 sequence (whole entry): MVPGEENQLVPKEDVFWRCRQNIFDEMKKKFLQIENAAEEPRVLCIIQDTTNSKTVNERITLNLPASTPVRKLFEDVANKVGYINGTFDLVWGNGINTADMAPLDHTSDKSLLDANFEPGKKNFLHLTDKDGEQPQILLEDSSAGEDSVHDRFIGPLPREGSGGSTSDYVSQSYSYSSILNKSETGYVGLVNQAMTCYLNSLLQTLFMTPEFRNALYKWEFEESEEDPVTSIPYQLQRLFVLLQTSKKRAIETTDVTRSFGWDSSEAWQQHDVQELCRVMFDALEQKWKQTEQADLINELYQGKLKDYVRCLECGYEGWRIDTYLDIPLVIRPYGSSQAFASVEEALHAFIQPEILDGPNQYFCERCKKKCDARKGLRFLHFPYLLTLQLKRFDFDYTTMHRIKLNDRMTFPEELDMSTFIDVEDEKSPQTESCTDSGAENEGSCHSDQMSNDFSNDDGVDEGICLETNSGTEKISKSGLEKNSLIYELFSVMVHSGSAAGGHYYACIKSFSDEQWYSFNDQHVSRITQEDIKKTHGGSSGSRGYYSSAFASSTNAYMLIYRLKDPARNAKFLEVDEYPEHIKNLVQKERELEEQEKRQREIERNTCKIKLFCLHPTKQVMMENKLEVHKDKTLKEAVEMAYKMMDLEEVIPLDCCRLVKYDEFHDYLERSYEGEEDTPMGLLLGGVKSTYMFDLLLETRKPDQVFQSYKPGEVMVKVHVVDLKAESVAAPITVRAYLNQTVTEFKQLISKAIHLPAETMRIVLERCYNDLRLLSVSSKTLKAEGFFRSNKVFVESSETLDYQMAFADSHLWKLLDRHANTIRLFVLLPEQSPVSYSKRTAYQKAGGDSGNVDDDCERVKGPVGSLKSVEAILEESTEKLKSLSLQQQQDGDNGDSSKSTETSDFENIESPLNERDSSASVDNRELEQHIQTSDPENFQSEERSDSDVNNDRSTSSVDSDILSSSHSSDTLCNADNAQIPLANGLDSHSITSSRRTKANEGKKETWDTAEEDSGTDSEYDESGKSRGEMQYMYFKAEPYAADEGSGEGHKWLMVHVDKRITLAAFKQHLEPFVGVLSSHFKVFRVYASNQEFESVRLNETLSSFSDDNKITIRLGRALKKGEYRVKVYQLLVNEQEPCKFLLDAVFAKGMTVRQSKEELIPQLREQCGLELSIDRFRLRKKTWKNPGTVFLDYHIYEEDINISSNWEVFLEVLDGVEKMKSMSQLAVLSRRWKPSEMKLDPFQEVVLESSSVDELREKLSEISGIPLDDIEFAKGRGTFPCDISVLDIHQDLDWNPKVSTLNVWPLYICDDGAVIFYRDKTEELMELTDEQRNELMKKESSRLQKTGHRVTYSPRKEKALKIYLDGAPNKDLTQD
In short: as §1

USP48 = target: T3, USP48 (UniProt Q86UV5)
T3 sequence (whole entry): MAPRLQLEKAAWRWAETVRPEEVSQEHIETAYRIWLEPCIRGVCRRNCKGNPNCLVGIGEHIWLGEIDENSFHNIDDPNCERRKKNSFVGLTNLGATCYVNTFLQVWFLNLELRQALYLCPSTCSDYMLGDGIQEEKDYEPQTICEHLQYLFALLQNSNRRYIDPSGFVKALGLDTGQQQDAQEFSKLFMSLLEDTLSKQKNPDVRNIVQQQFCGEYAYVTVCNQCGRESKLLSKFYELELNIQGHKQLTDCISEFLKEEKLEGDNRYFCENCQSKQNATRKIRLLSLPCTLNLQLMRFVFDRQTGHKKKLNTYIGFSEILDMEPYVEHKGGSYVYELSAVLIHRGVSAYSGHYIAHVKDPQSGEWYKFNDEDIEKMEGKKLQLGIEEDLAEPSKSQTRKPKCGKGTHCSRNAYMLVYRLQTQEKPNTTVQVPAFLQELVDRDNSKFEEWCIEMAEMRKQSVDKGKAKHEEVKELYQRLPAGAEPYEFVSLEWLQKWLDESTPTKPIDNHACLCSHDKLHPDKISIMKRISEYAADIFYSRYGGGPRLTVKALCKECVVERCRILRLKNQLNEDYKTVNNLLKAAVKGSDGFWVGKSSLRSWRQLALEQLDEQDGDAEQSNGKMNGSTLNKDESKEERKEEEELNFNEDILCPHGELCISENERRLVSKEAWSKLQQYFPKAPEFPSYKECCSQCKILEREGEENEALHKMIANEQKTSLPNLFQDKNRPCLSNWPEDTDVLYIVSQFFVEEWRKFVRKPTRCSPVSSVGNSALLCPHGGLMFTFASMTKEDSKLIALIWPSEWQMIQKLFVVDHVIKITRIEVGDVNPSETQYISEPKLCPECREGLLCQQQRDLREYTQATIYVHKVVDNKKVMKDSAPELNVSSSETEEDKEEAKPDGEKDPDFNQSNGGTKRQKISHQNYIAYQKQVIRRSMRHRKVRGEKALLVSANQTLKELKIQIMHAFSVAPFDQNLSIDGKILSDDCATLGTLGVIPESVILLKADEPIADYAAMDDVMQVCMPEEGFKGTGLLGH
In short: as §1

USP5 = target: T4, USP5 (UniProt P45974)
T4 sequence (whole entry): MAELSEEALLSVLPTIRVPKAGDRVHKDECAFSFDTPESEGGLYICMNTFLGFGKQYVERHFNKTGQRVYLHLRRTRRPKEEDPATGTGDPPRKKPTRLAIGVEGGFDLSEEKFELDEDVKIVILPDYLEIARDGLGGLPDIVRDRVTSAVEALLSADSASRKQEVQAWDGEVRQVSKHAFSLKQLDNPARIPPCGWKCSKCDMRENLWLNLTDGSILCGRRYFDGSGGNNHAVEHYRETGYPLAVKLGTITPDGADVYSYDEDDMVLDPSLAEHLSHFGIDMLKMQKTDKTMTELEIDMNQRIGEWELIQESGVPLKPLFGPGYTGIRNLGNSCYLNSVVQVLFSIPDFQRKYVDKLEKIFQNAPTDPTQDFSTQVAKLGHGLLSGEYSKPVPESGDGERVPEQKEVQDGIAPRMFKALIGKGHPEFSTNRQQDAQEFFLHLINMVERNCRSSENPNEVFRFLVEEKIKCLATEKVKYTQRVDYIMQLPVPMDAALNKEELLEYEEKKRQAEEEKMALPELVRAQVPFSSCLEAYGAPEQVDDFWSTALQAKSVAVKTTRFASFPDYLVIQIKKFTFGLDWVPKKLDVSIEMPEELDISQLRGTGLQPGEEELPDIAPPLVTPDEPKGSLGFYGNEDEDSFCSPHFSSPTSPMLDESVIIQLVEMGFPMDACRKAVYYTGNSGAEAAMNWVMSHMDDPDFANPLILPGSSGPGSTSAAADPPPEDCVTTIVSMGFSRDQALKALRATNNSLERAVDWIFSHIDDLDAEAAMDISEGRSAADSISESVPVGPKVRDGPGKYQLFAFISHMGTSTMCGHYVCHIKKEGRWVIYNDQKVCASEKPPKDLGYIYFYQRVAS
In short: as §1

USP54 = USP54 (UniProt Q70EL1)
In short: as §1

USP7 = USP7 (UniProt Q93009)
In short: as §1

USP8 = target: T5, USP8 (UniProt P40818)
T5 sequence (whole entry): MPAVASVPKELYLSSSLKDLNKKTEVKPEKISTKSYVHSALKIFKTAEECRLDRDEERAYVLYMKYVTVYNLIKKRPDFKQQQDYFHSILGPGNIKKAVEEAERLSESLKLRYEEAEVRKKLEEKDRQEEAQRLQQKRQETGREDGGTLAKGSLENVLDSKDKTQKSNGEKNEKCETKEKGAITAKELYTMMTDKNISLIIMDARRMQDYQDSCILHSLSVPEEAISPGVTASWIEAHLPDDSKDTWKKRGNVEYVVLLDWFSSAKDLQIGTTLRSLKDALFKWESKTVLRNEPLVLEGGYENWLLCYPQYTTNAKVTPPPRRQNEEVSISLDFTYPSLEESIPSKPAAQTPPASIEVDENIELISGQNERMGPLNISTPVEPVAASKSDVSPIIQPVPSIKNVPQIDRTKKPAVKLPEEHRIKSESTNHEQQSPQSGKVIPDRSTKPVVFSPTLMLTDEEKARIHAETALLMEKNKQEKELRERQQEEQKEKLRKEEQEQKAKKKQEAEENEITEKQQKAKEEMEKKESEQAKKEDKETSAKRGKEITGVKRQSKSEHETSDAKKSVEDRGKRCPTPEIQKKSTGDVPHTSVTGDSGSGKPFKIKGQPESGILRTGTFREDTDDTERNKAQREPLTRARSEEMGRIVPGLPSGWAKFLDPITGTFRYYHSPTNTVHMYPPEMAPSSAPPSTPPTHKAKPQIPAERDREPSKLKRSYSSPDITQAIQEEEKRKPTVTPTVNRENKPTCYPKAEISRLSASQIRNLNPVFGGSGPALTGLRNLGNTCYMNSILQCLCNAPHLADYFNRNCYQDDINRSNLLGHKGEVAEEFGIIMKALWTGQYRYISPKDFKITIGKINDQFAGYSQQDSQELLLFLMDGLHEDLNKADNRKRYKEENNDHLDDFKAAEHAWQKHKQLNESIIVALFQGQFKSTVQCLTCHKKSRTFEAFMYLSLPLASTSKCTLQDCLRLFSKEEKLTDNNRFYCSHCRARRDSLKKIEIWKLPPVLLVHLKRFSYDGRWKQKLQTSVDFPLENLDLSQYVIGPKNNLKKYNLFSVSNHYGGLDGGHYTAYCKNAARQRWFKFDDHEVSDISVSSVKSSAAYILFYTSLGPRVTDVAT
In short: as §1

USP9X = USP9X (UniProt Q93008)
In short: as §1

UniProt O00487 = target: UniProt O00487
In short: as §1

Measured: log2 ratio of Biotin-Ahx-Ub-VS probe labelling

Chain of USP54 (Q70EL1 whole entry): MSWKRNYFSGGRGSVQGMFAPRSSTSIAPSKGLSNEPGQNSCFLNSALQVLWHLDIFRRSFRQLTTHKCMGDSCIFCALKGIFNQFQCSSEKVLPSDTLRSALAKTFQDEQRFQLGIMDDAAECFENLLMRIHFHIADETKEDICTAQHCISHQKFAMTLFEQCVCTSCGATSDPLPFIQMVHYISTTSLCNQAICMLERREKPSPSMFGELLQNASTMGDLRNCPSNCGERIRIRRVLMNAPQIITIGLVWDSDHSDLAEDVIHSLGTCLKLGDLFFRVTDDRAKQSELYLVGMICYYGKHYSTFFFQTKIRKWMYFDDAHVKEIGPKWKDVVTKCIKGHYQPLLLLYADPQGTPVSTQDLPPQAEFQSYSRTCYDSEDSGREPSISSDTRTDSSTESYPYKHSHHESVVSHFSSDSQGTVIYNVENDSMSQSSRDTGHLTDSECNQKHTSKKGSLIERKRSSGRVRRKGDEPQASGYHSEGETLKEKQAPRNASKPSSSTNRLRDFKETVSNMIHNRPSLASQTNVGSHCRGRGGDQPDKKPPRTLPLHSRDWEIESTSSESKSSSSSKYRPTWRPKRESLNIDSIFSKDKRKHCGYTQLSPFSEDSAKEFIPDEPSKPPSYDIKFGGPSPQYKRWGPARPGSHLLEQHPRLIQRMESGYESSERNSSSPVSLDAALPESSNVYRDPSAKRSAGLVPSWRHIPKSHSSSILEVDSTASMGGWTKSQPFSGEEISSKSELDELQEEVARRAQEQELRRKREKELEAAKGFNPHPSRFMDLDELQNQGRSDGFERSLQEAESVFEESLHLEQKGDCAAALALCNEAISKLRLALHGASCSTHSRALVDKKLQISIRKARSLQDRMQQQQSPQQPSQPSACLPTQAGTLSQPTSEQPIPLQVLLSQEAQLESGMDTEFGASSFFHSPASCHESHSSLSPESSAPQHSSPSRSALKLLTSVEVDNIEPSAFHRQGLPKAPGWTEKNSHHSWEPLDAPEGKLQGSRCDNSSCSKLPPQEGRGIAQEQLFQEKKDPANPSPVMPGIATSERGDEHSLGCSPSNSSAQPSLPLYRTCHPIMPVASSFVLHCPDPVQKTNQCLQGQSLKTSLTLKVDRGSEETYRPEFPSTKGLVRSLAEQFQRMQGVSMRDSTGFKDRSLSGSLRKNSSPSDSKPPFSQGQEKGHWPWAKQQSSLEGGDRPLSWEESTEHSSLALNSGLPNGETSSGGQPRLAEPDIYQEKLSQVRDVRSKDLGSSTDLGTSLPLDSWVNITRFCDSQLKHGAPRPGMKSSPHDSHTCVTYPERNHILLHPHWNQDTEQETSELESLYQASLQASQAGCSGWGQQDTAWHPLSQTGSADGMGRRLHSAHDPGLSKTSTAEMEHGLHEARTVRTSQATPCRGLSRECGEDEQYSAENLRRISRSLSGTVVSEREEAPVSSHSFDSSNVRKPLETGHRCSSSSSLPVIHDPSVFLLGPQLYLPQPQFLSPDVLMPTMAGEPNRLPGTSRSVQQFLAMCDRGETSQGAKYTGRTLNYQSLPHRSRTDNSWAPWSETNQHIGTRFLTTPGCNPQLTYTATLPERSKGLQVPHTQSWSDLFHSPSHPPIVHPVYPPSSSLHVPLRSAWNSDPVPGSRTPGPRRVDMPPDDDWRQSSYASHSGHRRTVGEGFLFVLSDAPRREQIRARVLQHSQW
Chain of UniProt O00487 (O00487 whole entry): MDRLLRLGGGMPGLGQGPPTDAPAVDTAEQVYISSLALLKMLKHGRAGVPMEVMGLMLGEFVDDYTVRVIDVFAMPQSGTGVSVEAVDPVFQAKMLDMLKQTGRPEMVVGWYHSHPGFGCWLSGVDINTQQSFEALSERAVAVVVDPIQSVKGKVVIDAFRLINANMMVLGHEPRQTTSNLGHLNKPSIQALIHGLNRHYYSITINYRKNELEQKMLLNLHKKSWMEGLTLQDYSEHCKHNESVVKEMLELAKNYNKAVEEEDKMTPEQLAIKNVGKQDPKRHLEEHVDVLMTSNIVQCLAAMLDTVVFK
Chain of USP7 (Q93009 whole entry, looked up): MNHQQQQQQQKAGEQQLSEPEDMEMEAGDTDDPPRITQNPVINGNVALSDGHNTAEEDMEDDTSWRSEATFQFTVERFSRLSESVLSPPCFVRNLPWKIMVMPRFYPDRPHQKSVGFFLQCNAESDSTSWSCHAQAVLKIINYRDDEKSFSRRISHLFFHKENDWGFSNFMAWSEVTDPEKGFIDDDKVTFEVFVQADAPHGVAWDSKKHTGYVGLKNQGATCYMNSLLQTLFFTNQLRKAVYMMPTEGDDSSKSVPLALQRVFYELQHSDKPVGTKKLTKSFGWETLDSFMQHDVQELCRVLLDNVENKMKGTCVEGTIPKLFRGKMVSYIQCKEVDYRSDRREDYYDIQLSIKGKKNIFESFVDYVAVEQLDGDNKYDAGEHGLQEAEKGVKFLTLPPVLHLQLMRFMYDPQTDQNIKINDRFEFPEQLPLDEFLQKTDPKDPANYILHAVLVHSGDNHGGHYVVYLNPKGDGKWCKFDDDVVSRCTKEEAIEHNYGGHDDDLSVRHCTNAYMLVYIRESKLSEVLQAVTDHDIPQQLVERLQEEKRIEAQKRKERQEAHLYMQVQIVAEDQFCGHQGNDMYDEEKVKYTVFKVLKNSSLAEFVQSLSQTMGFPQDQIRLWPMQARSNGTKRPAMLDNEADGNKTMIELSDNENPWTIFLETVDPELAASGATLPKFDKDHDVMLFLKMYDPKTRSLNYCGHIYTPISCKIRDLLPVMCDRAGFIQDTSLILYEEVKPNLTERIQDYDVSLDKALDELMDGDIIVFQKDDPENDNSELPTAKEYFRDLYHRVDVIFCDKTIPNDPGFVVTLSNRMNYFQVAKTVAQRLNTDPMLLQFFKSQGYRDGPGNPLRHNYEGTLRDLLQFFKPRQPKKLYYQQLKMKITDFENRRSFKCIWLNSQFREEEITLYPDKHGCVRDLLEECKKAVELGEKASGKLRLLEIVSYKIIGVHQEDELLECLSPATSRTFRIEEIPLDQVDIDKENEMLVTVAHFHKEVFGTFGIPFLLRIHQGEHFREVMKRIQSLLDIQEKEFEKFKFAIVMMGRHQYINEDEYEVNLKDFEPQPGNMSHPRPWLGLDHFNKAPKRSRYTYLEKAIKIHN
Chain of USP46 (P62068 whole entry): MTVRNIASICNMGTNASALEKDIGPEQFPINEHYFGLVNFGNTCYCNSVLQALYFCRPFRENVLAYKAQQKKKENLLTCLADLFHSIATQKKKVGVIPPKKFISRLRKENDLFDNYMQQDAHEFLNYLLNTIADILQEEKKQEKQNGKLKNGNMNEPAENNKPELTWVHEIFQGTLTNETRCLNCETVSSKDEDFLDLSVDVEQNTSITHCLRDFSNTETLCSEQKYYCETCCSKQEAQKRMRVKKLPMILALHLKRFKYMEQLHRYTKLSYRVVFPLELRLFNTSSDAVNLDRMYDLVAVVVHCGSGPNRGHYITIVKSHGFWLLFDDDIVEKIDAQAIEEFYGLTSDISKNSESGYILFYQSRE

CC(NC(=O)CCl)c1csc(-c2ccccc2)n1.Cl (stereo not given)
inactive: USP42 -0.201 | USP46 -0.41 | USP47 0.0356 | USP48 -0.587 | USP5 -0.0456 | USP54 0.348 | USP7 -0.457 | USP8 -0.318 | USP9X -0.619 | UniProt O00487 -0.213
